{"source": "the supplement of paper PMC12636033", "note": "± gives the standard deviation of the averaged measurements. Over roughly 33,000 sequences, “E-score (rank enrichment, -0.5 to 0.5)” has its median near -0.0043; the highest 2% begin near 0.24. The entries come from a sample that favours the highest values as a whole."}
{"test_system": "2Sp-muMax20 (muMax20 with two 2,6-bis(methyl)pyridine Cys staples)", "assay": "PBM 8-mer E-score (E-score (rank enrichment, -0.5 to 0.5)); higher = stronger preferential binding", "method": "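Protein binding microarray (universal PBM chip covering all 10-mers in fixed probe flanks) with chemically synthesized human Max(13-93) bHLH-LZ analogs (not full-length Max) bearing noncanonical residues (hArg, Tha, Aib, Nle at 65) and aromatic Cys staples. Read-out per 8-mer (and its reverse complement): E-score (rank-based enrichment, -0.5 to 0.5) and Z-score of median probe intensity.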"}
{"sequence": "AATACATA", "PBM 8-mer E-score": "0.139 ± 0.0041"}
{"sequence": "ATACTAAC", "PBM 8-mer E-score": "0.245 ± 0.041"}
{"sequence": "ATATAGGG", "PBM 8-mer E-score": "0.0694 ± 0.043"}
{"sequence": "CGGTGGAA", "PBM 8-mer E-score": "-0.19 ± 0.09"}
{"sequence": "CAACGTGG", "PBM 8-mer E-score": "0.0662 ± 0.077"}
{"sequence": "ATGCGCAC", "PBM 8-mer E-score": "0.195 ± 0.071"}
{"sequence": "ACTCACTG", "PBM 8-mer E-score": "0.0171 ± 0.1"}
{"sequence": "TACAAAAA", "PBM 8-mer E-score": "0.26 ± 0.052"}
{"sequence": "GATGCCCC", "PBM 8-mer E-score": "-0.0212 ± 0.099"}
{"sequence": "AGACCGTG", "PBM 8-mer E-score": "-0.2708 ± 0.0017"}
{"sequence": "AATTAATA", "PBM 8-mer E-score": "0.285 ± 0.03"}
{"sequence": "CGCATGCA", "PBM 8-mer E-score": "0.161 ± 0.026"}
{"sequence": "AGTGGGTA", "PBM 8-mer E-score": "0.166 ± 0.0072"}
{"sequence": "ATAAAAAG", "PBM 8-mer E-score": "0.315 ± 0.0042"}
{"sequence": "ATGCCTAG", "PBM 8-mer E-score": "0.0159 ± 0.081"}
{"sequence": "CACGCCCG", "PBM 8-mer E-score": "0.0249 ± 0.038"}
{"sequence": "AGCATGAT", "PBM 8-mer E-score": "0.131 ± 0.051"}
{"sequence": "CCATCTTA", "PBM 8-mer E-score": "-0.102 ± 0.052"}
{"sequence": "AGCCTTTG", "PBM 8-mer E-score": "-0.0519 ± 0.04"}
{"sequence": "AGCATACG", "PBM 8-mer E-score": "0.02 ± 0.039"}
{"sequence": "TTCTAAAA", "PBM 8-mer E-score": "-0.19 ± 0.05"}
{"sequence": "GCTTAGTA", "PBM 8-mer E-score": "0.0418 ± 0.019"}
{"sequence": "CTTCGTTC", "PBM 8-mer E-score": "-0.0473 ± 0.038"}
{"sequence": "ACTTTATG", "PBM 8-mer E-score": "0.281 ± 0.065"}
{"sequence": "ACATAATG", "PBM 8-mer E-score": "0.193 ± 0.064"}
{"sequence": "AGCTCAGA", "PBM 8-mer E-score": "-0.181 ± 0.0029"}
{"sequence": "ACCTCCAG", "PBM 8-mer E-score": "-0.161 ± 0.079"}
{"sequence": "CCGTTACA", "PBM 8-mer E-score": "0.0269 ± 0.097"}
{"sequence": "CTCAATTA", "PBM 8-mer E-score": "0.0912 ± 0.079"}
{"sequence": "TCATATAA", "PBM 8-mer E-score": "0.227 ± 0.045"}
{"sequence": "CGCATACA", "PBM 8-mer E-score": "0.0225 ± 0.14"}
{"sequence": "GAGTAAGC", "PBM 8-mer E-score": "-0.0367 ± 0.065"}
{"sequence": "GAGGGTCC", "PBM 8-mer E-score": "-0.156 ± 0.027"}
{"sequence": "ATGTACTA", "PBM 8-mer E-score": "0.258 ± 0.061"}
{"sequence": "GGTAAGAC", "PBM 8-mer E-score": "-0.0928 ± 0.022"}
{"sequence": "AATTGTAC", "PBM 8-mer E-score": "0.22 ± 0.0078"}
{"sequence": "ATAATTAC", "PBM 8-mer E-score": "0.297 ± 0.044"}
{"sequence": "CCAATTGC", "PBM 8-mer E-score": "0.108 ± 0.012"}
{"sequence": "CAATATGA", "PBM 8-mer E-score": "0.189 ± 0.055"}
{"sequence": "GCGCTCCC", "PBM 8-mer E-score": "-0.0536 ± 0.052"}
{"sequence": "ATACCCAC", "PBM 8-mer E-score": "0.197 ± 0.059"}
{"sequence": "CATCGTGA", "PBM 8-mer E-score": "-0.256 ± 0.15"}
{"sequence": "CTATATGA", "PBM 8-mer E-score": "0.145 ± 0.07"}
{"sequence": "ATCCCCAC", "PBM 8-mer E-score": "0.247 ± 0.038"}
{"sequence": "ACCACGTC", "PBM 8-mer E-score": "-0.0398 ± 0.011"}
{"sequence": "AATAGGTA", "PBM 8-mer E-score": "0.198 ± 0.0069"}
{"sequence": "CTATTTCA", "PBM 8-mer E-score": "0.126 ± 0.099"}
{"sequence": "ATACTTGG", "PBM 8-mer E-score": "0.0935 ± 0.004"}
{"sequence": "AACGGCCC", "PBM 8-mer E-score": "-0.372 ± 0.037"}
{"sequence": "CGCAACCA", "PBM 8-mer E-score": "0.0737 ± 0.021"}
{"sequence": "ATAAAACA", "PBM 8-mer E-score": "0.244 ± 0.067"}
{"sequence": "GCCGCCCC", "PBM 8-mer E-score": "0.0266 ± 0.044"}
{"sequence": "AAACAATG", "PBM 8-mer E-score": "0.121 ± 0.021"}
{"sequence": "GCCATCAA", "PBM 8-mer E-score": "0.193 ± 0.0031"}
{"sequence": "CCTTGACG", "PBM 8-mer E-score": "-0.0891 ± 0.0072"}
{"sequence": "CAGTAGCG", "PBM 8-mer E-score": "-0.205 ± 0.045"}
{"sequence": "AGCATGTG", "PBM 8-mer E-score": "0.223 ± 0.016"}
{"sequence": "GAATATAA", "PBM 8-mer E-score": "0.215 ± 0.056"}
{"sequence": "CCGAATAA", "PBM 8-mer E-score": "0.0378 ± 0.031"}
{"sequence": "CTAATCTA", "PBM 8-mer E-score": "0.0847 ± 0.035"}
{"sequence": "CCAAAGGA", "PBM 8-mer E-score": "-0.134 ± 0.0027"}
{"sequence": "AGGGTATA", "PBM 8-mer E-score": "0.24 ± 0.0057"}
{"sequence": "AAATATAT", "PBM 8-mer E-score": "0.3135 ± 0.00093"}
{"sequence": "GAGCTATC", "PBM 8-mer E-score": "0.0105 ± 0.011"}
{"sequence": "GAAAATTA", "PBM 8-mer E-score": "0.291 ± 0.063"}
{"sequence": "ATCATGTC", "PBM 8-mer E-score": "0.25 ± 0.02"}
{"sequence": "GTGTGAAA", "PBM 8-mer E-score": "0.11 ± 0.0048"}
{"sequence": "CAAGCGCA", "PBM 8-mer E-score": "0.245 ± 0.058"}
{"sequence": "GAAACATC", "PBM 8-mer E-score": "-0.0525 ± 0.05"}
{"sequence": "ACCCACCC", "PBM 8-mer E-score": "0.424 ± 0.043"}
{"sequence": "AACAGATC", "PBM 8-mer E-score": "0.243 ± 0.058"}
{"sequence": "CACGCGAC", "PBM 8-mer E-score": "0.277 ± 0.013"}
{"sequence": "ACACTTTG", "PBM 8-mer E-score": "0.0709 ± 0.076"}
{"sequence": "GACTACAC", "PBM 8-mer E-score": "0.016 ± 0.034"}
{"sequence": "AACCATTG", "PBM 8-mer E-score": "-0.145 ± 0.014"}
{"sequence": "GCAGCGAA", "PBM 8-mer E-score": "-0.157 ± 0.066"}
{"sequence": "ATCATTAA", "PBM 8-mer E-score": "0.0844 ± 0.0038"}
{"sequence": "GCCCGCCC", "PBM 8-mer E-score": "0.16 ± 0.039"}
{"sequence": "CATACTAA", "PBM 8-mer E-score": "0.1447 ± 0.00064"}
{"sequence": "ACCACGCG", "PBM 8-mer E-score": "0.363 ± 0.023"}
{"sequence": "ACCGGTCC", "PBM 8-mer E-score": "-0.324 ± 0.028"}
{"sequence": "CAGGCATA", "PBM 8-mer E-score": "0.0998 ± 0.023"}
{"sequence": "ACAAGTAG", "PBM 8-mer E-score": "0.00901 ± 0.018"}
{"sequence": "AATATAGT", "PBM 8-mer E-score": "0.152 ± 0.037"}
{"sequence": "ATGGTAAT", "PBM 8-mer E-score": "0.0649 ± 0.056"}
{"sequence": "GGCCGTAC", "PBM 8-mer E-score": "0.0557 ± 0.032"}
{"sequence": "AGTACACA", "PBM 8-mer E-score": "0.196 ± 0.098"}
{"sequence": "ACCAATAC", "PBM 8-mer E-score": "0.139 ± 0.021"}
{"sequence": "ACCATGTG", "PBM 8-mer E-score": "0.262 ± 0.03"}
{"sequence": "AACATGTG", "PBM 8-mer E-score": "0.36 ± 0.026"}
{"sequence": "AGCCGTTA", "PBM 8-mer E-score": "-0.114 ± 0.018"}
{"sequence": "CTCAAACA", "PBM 8-mer E-score": "-0.00491 ± 0.013"}
{"sequence": "TGCATGCA", "PBM 8-mer E-score": "0.282 ± 0.038"}
{"sequence": "AAATGTAC", "PBM 8-mer E-score": "0.296 ± 0.052"}
{"sequence": "GCCCCACA", "PBM 8-mer E-score": "0.223 ± 0.042"}
{"sequence": "CGACAATA", "PBM 8-mer E-score": "0.0335 ± 0.093"}
{"sequence": "ATTGTATG", "PBM 8-mer E-score": "0.135 ± 0.036"}
{"sequence": "GCGATCGC", "PBM 8-mer E-score": "0.241 ± 0.049"}
{"sequence": "GAGTGCGC", "PBM 8-mer E-score": "-0.0296 ± 0.0031"}
{"sequence": "GTAAATAC", "PBM 8-mer E-score": "0.0558 ± 0.018"}
{"sequence": "GTGTATAA", "PBM 8-mer E-score": "0.103 ± 0.024"}
{"sequence": "AGAGCTAA", "PBM 8-mer E-score": "-0.0564 ± 0.081"}
{"sequence": "ATTTCAAA", "PBM 8-mer E-score": "0.0933 ± 0.0025"}
{"sequence": "ACCCACCA", "PBM 8-mer E-score": "0.178 ± 0.043"}
{"sequence": "ACAGATGT", "PBM 8-mer E-score": "0.0497 ± 0.021"}
{"sequence": "CTCACCAC", "PBM 8-mer E-score": "0.0921 ± 0.082"}
{"sequence": "ATTCGAGC", "PBM 8-mer E-score": "-0.0718 ± 0.14"}
{"sequence": "AGTAGGAG", "PBM 8-mer E-score": "-0.0281 ± 0.053"}
{"sequence": "AGTATAAA", "PBM 8-mer E-score": "0.186 ± 0.048"}
{"sequence": "AGCCCATA", "PBM 8-mer E-score": "0.238 ± 0.035"}
{"sequence": "AGTAGGGG", "PBM 8-mer E-score": "0.24 ± 0.072"}
{"sequence": "AGCGTAAC", "PBM 8-mer E-score": "0.041 ± 0.14"}
{"sequence": "ATTAGTCC", "PBM 8-mer E-score": "0.0528 ± 0.12"}
{"sequence": "ATGGGGTC", "PBM 8-mer E-score": "0.0299 ± 0.041"}
{"sequence": "GTGCAATA", "PBM 8-mer E-score": "0.0506 ± 0.012"}
{"sequence": "AACAAAAA", "PBM 8-mer E-score": "-0.0104 ± 0.045"}
{"sequence": "CCCCACAC", "PBM 8-mer E-score": "0.229 ± 0.021"}
{"sequence": "ACTGATAT", "PBM 8-mer E-score": "0.0652 ± 0.073"}
{"sequence": "AGTAGAAC", "PBM 8-mer E-score": "0.0268 ± 0.014"}
{"sequence": "CAAAGAGG", "PBM 8-mer E-score": "0.00199 ± 0.021"}
